Compound activity from PubChem.
A selection: hits, their analogues and other compounds. The true share with any hit is near 14%.
Pf growth 96h – Primary qHTS for delayed death inhibitors of the malarial parasite plastid, 96 hour incubation | P. falciparum luciferase reporter growth, 96 h | Potency, µM (series often up to 28.7 µM), for the others: top-dose activity change, negative = inhibition, actives largely listed as inhibitors | AID 504834, 2011 | actives 6.9% (n = 320,000); also: potency is read from the fitted curve at half-maximal effect
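Two-generation exposure (96 h) targets delayed-death phenotype. Reporter parasites carrying integrated firefly luciferase, in red cells at 2% hematocrit and 0.05% parasitemia final, kept at 37 C, 5% CO2; luminescence loss indicates inhibition.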
Pf growth 48h – Primary qHTS for delayed death inhibitors of the malarial parasite plastid, 48 hour incubation; P. falciparum luciferase growth in erythrocytes, 48 h; Potency, µM (series often up to 28.7 µM), for the others: top-dose activity change, negative = inhibition, most hits filed as inhibitors; actives 5.9% (n = 310,000); AID 504832, 2011; also: potency is read from the fitted curve at half-maximal effect
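A one-generation exposure of luciferase-tagged malaria parasites in RPMI 1640/Albumax erythrocyte culture, 37 C and 5% CO2. Inhibition is inferred from decreased luminescence after adding detection reagent.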
LASV entry inh – qHTS for Inhibitors of binding or entry into cells for Lassa Virus; Lassa virus pseudotype entry inhibition, cell reporter; Potency, µM (series often up to 37.9 µM), for inactives: at the highest dose activity change, negative = inhibition, usual class: inhibitors; actives 1.2% (n = 300,000); AID 540256, 2011; calls by dose curve; tested in HEK293 cells; also: potency is read from the fitted curve at half-maximal effect; nearly all actives have a fitted effect of over 50% in size
HCV inhibitor – qHTS Assay for Inhibitors of Hepatitis C Virus (HCV); Huh7.5.1 HCVcc-Cre infection, luciferase reporter, 44 h; Potency, µM (titrated, usually from 41.8 µM), for the others: top-dose activity change, negative = inhibition, usual class: inhibitors; actives 3.4% (n = 340,000); also: potency is read from the fitted curve at half-maximal effect
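After 44 h co-culture of compound, cells and HCVcc-Cre (~0.5 moi), substrate is added for 15 min at room temperature and luciferase measured over 15 sec. Cells were seeded at 1,000/well and pre-cultured 4 h.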
MARV entry inh – qHTS for inhibitors of binding or entry into cells for Marburg Virus; Marburg virus pseudotyped entry inhibition, cell reporter; Potency, µM (series often up to 37.8 µM), inactives show top-dose activity change, negative = inhibition, most hits filed as inhibitors; actives 1.8% (n = 300,000); calls by dose curve; tested in HEK293 cells; also: potency is read from the fitted curve at half-maximal effect
HCMV inh – qHTS Assay for inhibitors of the human cytomegalovirus (HCMV). activity change, negative = inhibition, % at 57.5 µM. actives 4.5% (n = 410,000). HFF cells, HCMV-luciferase reporter, 72 h; stronger effect = lower value. AID 1259415, 2018; in the data active = activity change below about -60%; inconclusive = no clear call, values can overlap the other calls; inactive = above about -39%
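Two-dose cell screen: HFF monolayers treated with compounds and infected with luciferase-expressing HCMV at 1 PFU/cell, 72 h at 37C, then lysed for luciferase measurement.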
The depositor's hits bear a star; ? = inconclusive; . = not tested or not shown; [ ] = remark or other dose. Unless noted, calls follow the shape of the dose curve; as a rule, active = well fitted inhibition curve with a large enough effect; inconclusive = small, poorly fitted or top-dose-only effect, or another doubt; inactive = no such curve, though single readings can be large or run the other way. % is scaled to controls: 0 for no effect and ±100 for the full control effect.

SMILES	Pf growth 96h	Pf growth 48h	LASV entry inh	HCV inhibitor	MARV entry inh	HCMV inh
CCNC(=O)/C(C#N)=C/c1c(N2CCOCC2)nc2ccccn2c1=O	60%	53%	3%	-3%	?	-1
Cc1ccc(C)c(-c2cc(C(=O)Nc3nccs3)c3ccccc3n2)c1	1.9µM*	?	-24%	?	-13%	-71*
CC1=C(C(N)=O)C(c2ccc(C)cc2)n2nc(SCc3ccccc3)nc2N1 (stereo not drawn)	.	.	-13%[46.1 µM]	.	?	-3
O=C(NCCOC(=O)c1ccc(S(=O)(=O)N2CCOCC2)cc1)c1cccnc1	2.3µM*	1%	-11%	-17%	5%	-8
CCOC(=O)c1ccc(NS(=O)(=O)c2cc3c4c(c2)CCN4C(=O)CC3)cc1	7%	?	?	10%	-7%	-81*
CCCCCCN1C=C/C(=C\C=C(C#N)C#N)c2ccccc21	?	?	-30%	?	-14%	29
COc1ccc(-c2c3c(=O)n(C)c(=O)n(C)c3cn2-c2cc(OC)ccc2OC)cc1	-4%[5.75 µM]	13µM*	?	?	13µM*	-23
CCOc1ccc(-n2c(SC(C)C(=O)OC)nc3c([nH]c4ccccc43)c2=O)cc1 (stereo not drawn)	.	.	?	.	.	18
O=C(Nc1ccc2ccccc2c1)C(c1ccccc1)n1c(=O)c(-c2cc3ccccc3[nH]2)nc2ccccc21 (stereo not drawn)	.	.	.	.	.	46
COc1ccc([C@H]2[C@H](C(=O)OC(C)(C)C)N3N=Cc4ccccc4C3C23C(=O)c2ccccc2C3=O)cc1OC (stereo partly drawn)	9.3µM*	10µM*	?	?	?	.
C[C@H]1Cc2c(COc3ccccc3)nc3c(c2CO1)CN(C(=O)c1cc(I)ccc1F)CC3	.	.	.	.	-26%[14.2 µM]	.
O=C(O)c1cnn2c(C(F)(F)F)cc(-c3ccco3)nc12	4%	23%	-5%	5%	?	0
N=c1c(C(=O)NCc2ccc(F)cc2)cc2c(=O)n3ccccc3nc2n1CCCN1CCOCC1	2.6µM*	1.7µM*	-12%	-18%	?	?
Cc1ccc2c(c1)c(=O)c1ccccc1n2CCCC(=O)Nc1ccc(C)c(F)c1	.	.	?	.	.	-74*
Oc1ccc(/C=N/Nc2ccnc3cc(Cl)ccc23)c(O)c1O	?	?	-5%	?	-7%[46.1 µM]	31
O=C(NCCCN1CCCC1)C1CCN(C(=O)c2cc3sccc3n2Cc2ccc(F)cc2)CC1	10µM*	.	27%	25µM*	?	.
OCc1nc2ccccc2n1Cc1ccc(Cl)cc1	-18%	36%	-21%	-7%	-29%	-9
Cn1c(C(=O)N2CCCC(C(=O)NCCCc3ccccc3)C2)cc2sccc21 (stereo not drawn)	?	?	-12%	?	?	-8
O=[N+]([O-])c1ccc(-c2ccc(/C=N/n3cnnc3)o2)c(Br)c1	12%	-23%	.	-10%	.	-90*
Cc1ccc(C(=O)NNC(=O)CSc2n[nH]c(-c3cccnc3)n2)cc1	20%	33%	2%	-6%	4%[46.1 µM]	-104*
Cc1nc(NCCc2cnc[nH]2)c2oc3ccccc3c2n1	17%	?	11%	-1%	2%	34
O=C(c1cc(C2CC2)nn1-c1ccccc1)N1CCN(Cc2ccc(Cl)cc2)CC1	?	?	.	7.1µM*	.	-31
O=C(NNc1c2ccccc2nc2ccccc12)c1ccc(O)cc1O	?	?	-8%	?	-25%	-20
Cc1ccc(S(=O)(=O)N2CCN(C(=O)c3cc(C4CC4)nn3-c3ccccc3)CC2)cc1	.	.	.	.	.	8
CCn1c(=O)n(-c2ccc(Cl)cc2)c(=O)c2c3c(sc21)COC(C)(C)C3	7.4µM*	?	9%	-22%	14%	21
SMILES	Pf growth 96h	Pf growth 48h	LASV entry inh	HCV inhibitor	MARV entry inh	HCMV inh
C/C(=N/OCO/N=C(\C)c1ccccc1F)c1ccccc1F	1.7µM*	-5%	6%	-6%	19%	-24
COc1ccc(Cl)cc1NC(=O)CN(C)CC(=O)Nc1ccccc1C(F)(F)F	?	-9%	-10%	-19%	-27%[46.1 µM]	-17
COCC(=O)Nc1nc(-c2ccc([N+](=O)[O-])cc2)cs1	3%	52%	.	-4%	.	-89*
COc1cccc(OCc2nnc(SCC(=O)NNC(=O)C3CCCCC3)n2C)c1	13µM*	-8%	-11%	15%	14%[46.1 µM]	-13
Cc1ccccc1S(=O)(=O)N[C@H]1CC[C@@]23CCCN2C(=O)CCC[C@H]3[C@H]1Cc1ccccc1	.	.	.	.	.	-11
COC(=O)c1ccc(CNC(=O)CN2C(=O)NC(Cc3ccccc3)(c3ccccc3)C2=O)cc1 (stereo not drawn)	.	.	.	.	.	-30
CCOc1cc(NC(=O)c2ccco2)c(OCC)cc1NC(=O)Cc1cccc(OC)c1	1%	4.7µM*	?	13µM*	3%	-33
COc1ccc(N=C2SC(CC(=O)Nc3ccc(OC)cc3OC)C(=O)N2C)cc1 (stereo not drawn)	5%	-13%	-30%	-28%	0%	28
CC1CCCC(C)N1C(=O)CN1C(=O)c2ccccc2S1(=O)=O (stereo not drawn)	19%	-3%	.	2%	.	?
S=C(NCc1ccc2c(c1)OCO2)Nc1ccc(-c2nc3ccccc3[nH]2)cc1	5.2µM*	12µM*	-12%	?	?	-61*
CCOC(=O)c1sc(=S)n(-c2cc(OC)ccc2OC)c1N	9.3µM*	-8%	4%	-14%	-14%[46.1 µM]	-9
Cc1ccc(C)c(S(=O)(=O)N2CCN(C(=O)CSc3ccccc3F)CC2)c1	15µM*	?	.	-16%	.	-33
CCCCCCn1c(SCC(=O)OC)nc2c1c(=O)[nH]c(=O)n2C	2%	8%	.	5µM*	.	16
COc1ccccc1-c1noc(CCC(=O)Nc2ccc(C)cc2C)n1	.	.	-2%[46.1 µM]	.	3%[46.1 µM]	-13
COc1ccc(-n2cc(CNCCCn3ccnc3)c(-c3cccc(F)c3)n2)cc1	-13%	1.5µM*	.	?	.	?
CNC(=O)Oc1cccc(-c2cn3cc(OC(=O)NC)ccc3n2)c1	?	-77%	?	-21%	?	30
O=C(Nc1ccc(Cl)c(Cl)c1)Nc1ccc(N2CCCC2)c(S(=O)(=O)Nc2ccccc2Cl)c1	3.7µM*	13µM*	8.9µM*	?	?	-99*
Cc1ccc(S(=O)(=O)Cc2ccc(C(=O)NCCc3ccc(Cl)cc3)o2)cc1	.	.	?	.	?	-35
CCC1(C)Cc2c(sc3nc(SCC(=O)O)[nH]c(=O)c23)CO1 (stereo not drawn)	8.3µM*	19%	-2%	5%	13%	-7
COc1cccc(-c2n[nH]c3ccnc(-c4cccc(C(C)=O)c4)c23)c1	.	.	.	.	.	-21
CCOC(=O)/C(=C\Nc1ccc(OCc2ccccc2)cc1)NC(=O)c1ccccc1	.	.	.	.	.	15
O=C(NC1CCCCC1)C(c1ccncc1)N(Cc1ccc2c(c1)OCO2)C(=O)C(F)(F)F (stereo not drawn)	2.1µM*	9.3µM*	?	-12%	?	8
